Test results published in PubChem BioAssay (Tox21).
Records with an inconclusive call do not appear. A call without a number means that no potency is given here. Calls of active or inactive are those of the source. Unless noted, the call rests on the fitted dose curve; in most records, active means well fitted curve in the direction sought with a large enough effect in the repeat runs; inconclusive means weak or mixed curves; inactive means no such curve, though single readings can be large; an effect the other way counts as inactive or inconclusive.

What was measured:
[1] = qHTS assay for small molecules that induce genotoxicity in human embryonic kidney cells expressing luciferase-tagged ATAD5 (AID 651632); further: nearly all actives have a fitted effect of over 15% in size
How it was run: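 Concentration-response screen for ATAD5 upregulation in HEK293T luciferase reporter cells; 16 hr treatment at 37C, then luminescence after 30 min with Amplite at room temperature.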

[2] = qHTS assay for small molecule agonists of the p53 signaling pathway - cell viability (AID 651633; calls by dose curve; further: nearly all actives have a fitted effect of over 30% in size; further: potency means the concentration at half of the fitted maximal effect)
How it was run: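 p53RE-bla cells were treated with compound for 16 hours at 37 C. Cytotoxicity was then measured as CellTiter-Glo luminescence after 30 min at room temperature.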

[3] = qHTS assay for small molecules that induce genotoxicity in human embryonic kidney cells expressing luciferase-tagged ATAD5 - cell viability (AID 651634; calls by dose curve; further: nearly all actives have a fitted effect of over 25% in size)
How it was run: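 15.5 hr compound or vehicle exposure of HEK293T cells expressing luciferase-tagged ATAD5 at 37C; live-cell protease activity is read by fluorescence after 30 min of CellTiter-Fluor.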

[4] = qHTS assay for small molecule disruptors of the mitochondrial membrane potential - cell viability (AID 720634; calls by dose curve;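 further: human HepG2 liver cancer cells; series mostly up to about 83 µM; nearly all actives have a fitted effect of over 20% in size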)
How it was run: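 In this qHTS format, HepG2 cells plated overnight were pinned with compound, incubated 1 hr, and assayed for ATP luminescence with CellTiter-Glo after m-MPI dye addition.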

[5] = qHTS assay to test for compound auto fluorescence at 590 nm (red) in HepG2 cells (AID 720674)
How it was run: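 Fluorescence at 590 nm emission following 540 nm excitation was recorded from HepG2 wells one hour after compound transfer, with DMSO-only wells as vehicle and Rose Bengal sodium equivalency as the scale.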

[6] = qHTS assay to test for compound auto fluorescence at 460 nm (blue) in HEK293 cells (AID 720678)
How it was run: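 Blue-channel (Ex/Em 405/460 nm) intensity measured in HEK293 cultures after overnight compound exposure at 37C; signal expressed relative to triamterene. Cells plated 2,000 per well in 10% dialyzed FBS medium and allowed 4-5 hr to attach.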

[7] = qHTS assay to test for compound auto fluorescence at 590 nm (red) in HEK293 cells (AID 720679)
How it was run: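 Red-channel autofluorescence (Ex/Em 540/590 nm; Rose Bengal sodium reference) was measured after overnight 37C, 5% CO2 exposure of attached HEK293 cells, 2,000 per well in medium with 10% dialyzed FBS.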

[8] = qHTS assay for small molecule disruptors of the mitochondrial membrane potential (AID 720635); further: potency means the concentration at half of the fitted maximal effect
How it was run: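 HepG2 cells exposed to compound 1 hr at 37C, then Mito-MPS dye 30 min. Ratio read of aggregate (540/590 nm) versus monomer (490/535 nm) fluorescence.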

[9] = qHTS assay to test for compound auto fluorescence at 535 nm (green) in HepG2 cells (AID 720675)

Row | SMILES | Potency [1] | Potency [2] | Potency [3] | Potency [4] | outcome [5] | outcome [6] | outcome [7] | Potency [8] | outcome [9]
1 | NS(=O)(=O)c1cc(-c2nn[nH]n2)c(NCc2cccs2)cc1Cl | inactive | inactive | inactive | inactive | inactive | inactive | inactive | – | –
2 | CCC(=O)c1ccc2c(c1)N(CCCN(C)C)c1ccccc1S2 | inactive | inactive | inactive | inactive | inactive | inactive | inactive | – | –
3 | CC1=NN(c2cc(Cl)c(S(=O)(=O)O)cc2Cl)C(=O)C1N=Nc1ccc(S(=O)(=O)O)cc1 (stereo unspecified) | inactive | inactive | – | inactive | inactive | inactive | inactive | inactive | inactive
4 | CCOC(=O)COc1ccc2c(c1)CC(NCC(O)c1cccc(Cl)c1)CC2 (stereo unspecified) | inactive | – | inactive | inactive | inactive | – | – | – | inactive
5 | O=C1CCCCC1C1CCCCC1 (stereo unspecified) | inactive | inactive | inactive | inactive | inactive | inactive | inactive | – | inactive
6 | O=CCCc1ccccc1 | inactive | inactive | inactive | inactive | inactive | inactive | inactive | – | –
7 | Oc1ccccc1F | inactive | – | inactive | inactive | inactive | – | inactive | inactive | inactive
8 | Cc1cc2c(s1)Nc1ccccc1N=C2N1CCN(C)CC1 | inactive | inactive | – | inactive | inactive | inactive | inactive | inactive | inactive
9 | O=C(CC(=O)C(F)(F)F)c1ccccc1 | inactive | inactive | – | – | inactive | – | – | 15.6 µM (active) | inactive
10 | O=c1[nH]c(=O)n([C@H]2C[C@H](O)[C@@H](CO)O2)cc1C(F)(F)F | inactive | – | inactive | inactive | inactive | – | inactive | – | inactive
11 | COc1ccc(Nc2ccc(OC)cc2)cc1 | – | inactive | – | inactive | inactive | inactive | inactive | – | inactive
12 | CCN(CC)CCOc1ccc(Cc2ccccc2)cc1 | inactive | – | inactive | inactive | inactive | – | inactive | – | inactive
13 | CC1=C(CC(=O)O)c2cc(F)ccc2/C1=C\c1ccc(S(C)(=O)=O)cc1 | inactive | – | inactive | inactive | inactive | inactive | inactive | – | inactive
14 | CC(C)O | inactive | – | inactive | inactive | inactive | inactive | inactive | inactive | inactive
15 | CC(C)(C)C1CCCCC1=O (stereo unspecified) | inactive | – | inactive | inactive | inactive | inactive | inactive | – | inactive
16 | Clc1cccc(-c2cc(Cl)cc(Cl)c2)c1 | inactive | – | inactive | inactive | inactive | inactive | inactive | – | inactive
17 | O=C(Cl)c1cccc([N+](=O)[O-])c1 | – | inactive | – | inactive | inactive | inactive | inactive | inactive | –
18 | CCCCCCCCCCCCCCCCOP(=O)([O-])OCC[N+](C)(C)C | inactive | inactive | inactive | inactive | inactive | – | inactive | – | inactive
19 | CCN(CC)CC1CCCCN1CC(=O)N1c2ccccc2C(=O)Nc2cccnc21 (stereo unspecified) | inactive | – | inactive | inactive | inactive | inactive | inactive | inactive | –
20 | CC1=C2[C@H](/C=C(\C)C(=O)O)CC[C@@H](C)[C@H]2CC1 | inactive | inactive | inactive | inactive | inactive | inactive | – | – | –
21 | O=C1CCCCCCCCCCC(=O)OCCO1 | inactive | 54.5 µM (active) | inactive | – | inactive | inactive | inactive | 27.3 µM (active) | inactive
22 | Cc1c(N)cccc1N | – | inactive | inactive | inactive | inactive | inactive | inactive | 17.6 µM (active) | inactive
